The list is not random: actives were taken first. Their share in the collection is about 10%.
RORgamma inh: ROR gamma (mouse) transcription inhibition. AID 2551. 310,000 compounds, 5.4% hits. P51450. Potency, µM (titrated, usually from 53.6 µM), inactives show at the highest dose activity change, negative = inhibition, most hits filed as inhibitors. Drosophila S2 Gal4-RORgamma UAS-luciferase reporter, 20 h; also: % is scaled to controls: 0 for no effect and ±100 for the full control effect; nearly all actives have a fitted effect of over 60% in size
Target sequence (P51450 whole entry, looked up, the tested form may be a part): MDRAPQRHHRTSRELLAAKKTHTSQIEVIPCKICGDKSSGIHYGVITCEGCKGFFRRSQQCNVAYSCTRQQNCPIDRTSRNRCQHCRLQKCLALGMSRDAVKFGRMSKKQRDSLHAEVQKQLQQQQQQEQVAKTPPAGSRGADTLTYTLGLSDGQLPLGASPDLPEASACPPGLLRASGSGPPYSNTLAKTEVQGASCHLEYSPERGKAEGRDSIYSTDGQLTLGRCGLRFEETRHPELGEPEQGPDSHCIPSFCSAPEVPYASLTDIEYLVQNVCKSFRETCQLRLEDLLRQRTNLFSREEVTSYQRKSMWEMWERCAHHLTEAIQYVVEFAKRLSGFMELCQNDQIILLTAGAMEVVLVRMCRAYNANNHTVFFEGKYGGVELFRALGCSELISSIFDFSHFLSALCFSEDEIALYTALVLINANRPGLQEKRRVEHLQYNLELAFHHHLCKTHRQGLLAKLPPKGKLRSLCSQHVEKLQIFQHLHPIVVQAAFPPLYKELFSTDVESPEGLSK
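A Gal4/UAS one-hybrid system in insect cells: metallothionein-promoter Gal4–ROR gamma fusion plus Photinus luciferase reporter. Copper sulfate 700 uM final, 20 hr ambient incubation, luminescent detection after 10 min with reagent.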
VP16 counter: inhibits Gal4-VP16 luciferase reporter, ROR gamma counter-screen; Drosophila S2 Gal4-VP16 UAS-luciferase, luminescence, 20 h; Potency, µM (titrated, usually from 53.6 µM), for the others: at the highest dose activity, negative = inhibition, usual class: inhibitors; 310,000 compounds, 3.5% hits;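 also: Gal4-VP16 expression switched on by copper sulfate through the metallothionein promoter; % is scaled to controls: 0 for no effect and ±100 for the full control effect; nearly all actives have a fitted effect of over 50% in size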
ELG1 DNA repair: blocks ELG1-dependent DNA repair in HEK293T cells; HEK293T ELG1-luciferase reporter, luminescence, 16 h; DNA damage induced by 5-fluorouridine; Potency, µM (highest dose often 46.1 µM), for the others: at the top dose activity change, negative = inhibition, actives largely listed as inhibitors; 330,000 compounds, 2.3% hits; AID 504467; also: % is scaled to controls: 0 for no effect and ±100 for the full control effect; nearly all actives have a fitted effect of over 55% in size
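HEK293T cells expressing luciferase-tagged ELG1 (2,000/well) received 5-Fluorouridine plus compound or DMSO for 16 hr at 37 °C. Luciferase was read by ONE-Glo luminescence after 30 min at room temperature.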
SW480 rerep: DNA re-replication induction in SW480 cells; SW480 DNA re-replication, Hoechst DNA content imaging, 48 h; Potency, µM (top dose mostly 46.1 µM), inactives show top-dose re-replication activation, most hits filed as activators; 340,000 compounds, 1.8% hits; also: % of control where 0% means no effect; nearly all actives have a fitted effect of over 55% in size
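Per well, 250 cells were exposed to pinned compound for 48 hr. Nuclear DNA was visualised with Hoechst (40 min, 37 C) and total object intensity recorded by fluorescence scanning.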
MCF10A rereplic: induces DNA re-replication in MCF 10a normal breast cells. MCF 10A DNA re-replication, Hoechst nuclear intensity, 48 h. Potency, µM (highest dose often 46.1 µM), for inactives: at the top dose activity, positive = re-replication, most hits filed as activators. 350,000 compounds, 2.9% hits. AID 624296; also: % of control where 0% means no effect; nearly all actives have a fitted effect of over 50% in size
Starred values were filed as active, the others as inactive; [ ] = remark or other dose. Calls follow the shape of the dose curve; as a rule, active = well fitted curve in the direction sought with a large enough effect; inconclusive = small, poorly fitted or top-dose-only effect, or another doubt; inactive = no such curve, though single readings can be large; an effect the other way counts as inactive or inconclusive. Potency is read from the fitted curve at half-maximal effect.

How did Fc1ccc(NC(=S)Nc2cc(-c3ccccc3)[nH]n2)cc1Cl do in these assays?
RORgamma inh: 0.79µM*; VP16 counter: 1.6µM*; ELG1 DNA repair: inconclusive; SW480 rerep: -3%; MCF10A rereplic: inconclusive

How did CCCN1CCc2c(sc(NC(=O)CCS(=O)(=O)c3ccccc3)c2C(=O)OC)C1 do in these assays?
RORgamma inh: 7%; VP16 counter: 3%; ELG1 DNA repair: 4%; SW480 rerep: inconclusive; MCF10A rereplic: 18µM*

What do the screens show for `C=CCOC(=O)N1CCC2CC1c1cc(-c3cccc(C)c3)ccc12` (centres undefined)?
SW480 rerep: -1%; MCF10A rereplic: inconclusive

Results for COc1ccccc1/C=C/C=N/n1c(-c2cc(-c3ccccc3)n[nH]2)n[nH]c1=S ?
RORgamma inh: inconclusive; VP16 counter: 4%; ELG1 DNA repair: 15%; SW480 rerep: -5%; MCF10A rereplic: inconclusive

What do the screens show for `CCN1C(=O)[C@@H]2[C@@H](c3ccc(-c4ccc(C(C)=O)cc4)c(OC)c3)N3CCC[C@@]3(C(=O)OC)[C@@H]2C1=O`?
ELG1 DNA repair: inconclusive; SW480 rerep: -5%; MCF10A rereplic: 9%

How did O=C(Nc1ccccc1N1CCOCC1)c1ccc(Cl)c(S(=O)(=O)NCc2ccco2)c1 do in these assays?
RORgamma inh: 29%; VP16 counter: -3%; ELG1 DNA repair: 16µM*; SW480 rerep: -5%; MCF10A rereplic: 12%

How did Cn1ncc2c(=O)[nH]nnc21 do in these assays?
SW480 rerep: -1%; MCF10A rereplic: 0%

What do the screens show for `CC(=O)Oc1ccc(-c2csc(Nc3cccc(C)n3)n2)cc1`?
RORgamma inh: 3.2µM*; VP16 counter: 10µM*; ELG1 DNA repair: inconclusive; SW480 rerep: inconclusive; MCF10A rereplic: inconclusive

How did CC(NC(=S)NC1CCCCC1)c1ccc(C(C)(C)C)cc1 (centres undefined) do in these assays?
RORgamma inh: 1.6µM*; VP16 counter: 2µM*; ELG1 DNA repair: 0%; SW480 rerep: 29%; MCF10A rereplic: 5.8µM*

What do the screens show for `O=C(COc1ccccc1F)NCC(c1ccco1)N1CCCC1` (centres undefined)?
RORgamma inh: 1%; VP16 counter: 2%; ELG1 DNA repair: -1%; SW480 rerep: 0%; MCF10A rereplic: inconclusive

What do the screens show for `COc1ccc(CCNC(=O)C(=O)NCC2OCCN2S(=O)(=O)c2ccc(C)cc2)cc1OC` (centres undefined)?
RORgamma inh: 6%; VP16 counter: 10µM*; ELG1 DNA repair: inconclusive; SW480 rerep: 6%; MCF10A rereplic: -2%

Results for COc1cccc(-c2nnc(NC(=O)c3ccc(S(=O)(=O)N4CCOCC4)cc3)o2)c1 ?
RORgamma inh: 0.5µM*; VP16 counter: 0.89µM*; ELG1 DNA repair: inconclusive; SW480 rerep: inconclusive; MCF10A rereplic: 18%

How did Cn1c(Sc2ccc(Cl)cc2)c(C=O)c2ccccc21 do in these assays?
RORgamma inh: 19%; VP16 counter: -3%; ELG1 DNA repair: 7.3µM*; SW480 rerep: inconclusive; MCF10A rereplic: inconclusive

What do the screens show for `CC(C)(C)c1cc(C(=O)NNC(=O)c2ccc(C(F)(F)F)cc2)no1`?
RORgamma inh: -22%; VP16 counter: -13%; ELG1 DNA repair: -5%; SW480 rerep: -17%; MCF10A rereplic: 13%

Results for O=C(O)c1ccc(CS(=O)c2cccc(C(F)(F)F)c2)o1 (centres undefined) ?
RORgamma inh: 3%; VP16 counter: -1%; ELG1 DNA repair: 10µM*; SW480 rerep: 1%; MCF10A rereplic: -21%

What do the screens show for `Cc1nc(N2CCCCC2)sc1C(=O)c1cccc([N+](=O)[O-])c1`?
RORgamma inh: inconclusive; VP16 counter: 23%; ELG1 DNA repair: 2%; SW480 rerep: 3%; MCF10A rereplic: -2%

How did CC(=O)Nc1ccc(S(=O)(=O)NC2=C(N3CCN(C)CC3)C(=O)c3ccccc3C2=O)cc1 do in these assays?
RORgamma inh: 13µM*; VP16 counter: -30%; ELG1 DNA repair: 18µM*; SW480 rerep: inconclusive; MCF10A rereplic: 22%

What do the screens show for `Cc1cccc(Nc2nnc(SC/C(O)=C(\C#N)c3nc4ccccc4[nH]3)s2)c1`?
RORgamma inh: 7.1µM*; VP16 counter: 11µM*; ELG1 DNA repair: 1%; SW480 rerep: 25%; MCF10A rereplic: 16µM*
